Assay results taken from PubChem BioAssay AID1220 (Sanford-Burnham Center for Chemical Genomics, 2008).
Out of some 190,000 compounds screened, about 1,300 (0.68%) were called active. This is one part of a sample in which actives are shown more often than they occur. Unmarked numbers belong to inactive results. Rule as the data show it: active = inhibition above about 50%; inactive = the rest.

These molecules were tested against Mannose-6-phosphate isomerase (Homo sapiens) (UniProt P34949) (assay: MPI inhibition at elevated mannose 6-phosphate – biochemical, fluorescence intensity, high mannose 6-phosphate, primary screen (AID 1220)). Conditions: recombinant PMI enzyme, coupled fluorescence intensity; at 20 µM; hits give high values.
Sequence of Mannose-6-phosphate isomerase (Homo sapiens) (P34949 whole entry, looked up): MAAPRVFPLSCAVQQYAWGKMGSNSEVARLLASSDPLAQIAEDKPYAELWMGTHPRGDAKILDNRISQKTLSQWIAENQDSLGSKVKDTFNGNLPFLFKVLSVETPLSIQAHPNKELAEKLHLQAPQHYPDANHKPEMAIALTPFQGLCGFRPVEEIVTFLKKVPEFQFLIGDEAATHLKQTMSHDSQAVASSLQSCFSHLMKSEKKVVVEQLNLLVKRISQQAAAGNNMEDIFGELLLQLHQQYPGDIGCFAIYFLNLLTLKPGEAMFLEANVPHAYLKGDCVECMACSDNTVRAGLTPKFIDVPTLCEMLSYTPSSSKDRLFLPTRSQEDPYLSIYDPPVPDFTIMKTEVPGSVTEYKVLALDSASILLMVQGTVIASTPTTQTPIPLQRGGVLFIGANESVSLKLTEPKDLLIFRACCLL

SMILES | inhibition
COc1ccc2c(c1)CC/C(=C\c1ccc(OC)c(Cn3cccn3)c1)C2=O | 21.7%
CCOC(=O)c1cccc(NC(=O)CN(c2ccc(OC)cc2)S(=O)(=O)c2c(C)noc2C)c1 | 19.2%
O=C(NC(=S)Nc1cccc2cccnc12)c1ccccc1 | 10%
CSc1ccccc1NC(=O)CO/N=C(\C)c1cc2ccccc2o1 | 14.6%
Cc1ccc2nc(NC(=O)c3ccc(-c4nc5ccccc5s4)s3)sc2c1 | -17.4%
CCc1ccc(-n2c(Cc3ccccc3)n[nH]c2=S)cc1 | 10.9%
Cc1ccc(C2CC(=O)N3CN(Cc4ccco4)CSC3=C2C#N)cc1 (stereo not given) | 62.6% (active)
Nc1ccc(O)cc1C(=O)OCC(=O)c1ccc(C2CCCCC2)cc1 | 60.3% (active)
O=c1n(-c2ccc(Br)cc2)cnn1-c1ncccc1[N+](=O)[O-] | -0.4%
O=C(NC1CCCCC1)C(c1ccccc1)N(C(=O)c1cccs1)c1ccc2c(c1)OCO2 (stereo not given) | -2.5%
O=C(CNc1ccccc1)c1ccc([N+](=O)[O-])cc1 | -90.7%
O=C(CSc1nc2ccccc2n1CC(=O)N1CCCC1)NCc1ccc2c(c1)OCO2 | -0.8%
CC(=O)N1CCC(N(CCN2CCOCC2)C(=S)Nc2cccc(C)c2)CC1 | -11.5%
O=C1c2cccc3cccc(c23)C(=O)N1c1nccs1 | 8.2%
Cc1cc(S(=O)(=O)NCC(C)C)ccc1OCC(=O)NCC1CCCO1 (stereo not given) | 15.5%
Cc1nc2c(n1C1CCCCC1)C(=O)c1ccccc1C2=O | 35.4%
O=C(CNC(=S)N(CCCN1CCOCC1)Cc1cccs1)N1CCOCC1 | -1.9%
COc1cc(C2C(C#N)=C(N)Oc3c2ccc2ccccc32)ccc1OCC(=O)Nc1cccc(C)c1 (stereo not given) | 53.4% (active)
CC1CCC(C(C)C)C(OC(=O)COC(=O)c2cccn2C)C1 (stereo not given) | 16%
C1CCCN(c2nc3nonc3nc2N2CCCCCC2)CC1 | -3.2%
Cc1nc2ccc(NC(=S)N3CCCC3)cc2nc1C | 52.8% (active)
CCN(CC)C(=O)C1=C(C)Nc2nnnn2C1c1cccnc1 (stereo not given) | 6.1%
COc1ccc(OCCNc2cc(N3CCOCC3)ccc2[N+](=O)[O-])cc1 | 5.4%
CCOC(=O)C(=O)Nc1ccc([N+](=O)[O-])cc1OC | 16.8%
Cc1ccc(C)n1-c1ccc(C(=O)O)cc1 | 0.2%

SMILES | inhibition
Cc1ccc(O)c(CNc2cccc3cccnc23)c1 | 63.8% (active)
COc1cc2c(C#N)c(N3CCN(C)CC3)nc(N)c2c(N)n1 | 34.6%
Cc1ccc(-n2c(-c3ccncc3)n[nH]c2=S)c(C)c1 | 3.7%
Cc1cc(C(F)F)n2nc(C(=O)Nc3ccccc3Br)nc2n1 | -3.5%
COc1ccc(/C=C(\C#N)c2nc3ccc(C)cc3[nH]2)cc1Oc1ccc(C(F)(F)F)cc1[N+](=O)[O-] | 1.7%
NS(=O)(=O)c1cccc(NC(=O)CN2CCN(Cc3ccc4c(c3)OCO4)CC2)c1 | 10%
O=C(/C=C\NCC(=O)c1ccccc1)c1ccc(F)cc1 | -70.8%
Oc1c(Br)cc(Cl)cc1C=Nc1ccc(N2CCOCC2)cc1 | 51.8% (active)
Clc1ccc(-c2ccc(C=Nc3ccc(N4CCOCC4)cc3)o2)cc1 | 24.7%
CC1CCCN(C(C(=O)NC2CCCCC2)c2cc3c(cc2[N+](=O)[O-])OCO3)C1 (stereo not given) | 41.4%
CCOC(=O)C1=C(CSc2nc(C)cc(C)c2C#N)OC(N)=C(C#N)C1c1cccs1 (stereo not given) | 55.7% (active)
Cc1ccc(C2C(C#N)=C(N)N(N(C)C)C3=C2C(=O)CCC3)cc1 (stereo not given) | 57.8% (active)
Cc1cc(C)c(S(=O)(=O)n2cnc3ccccc32)c(C)c1 | -6%
CC(C)N1C(=O)S/C(=C/c2ccc(Sc3nc4ccccc4[nH]3)o2)C1=O | 13.6%
O=C(COC(=O)c1cc2c(s1)CCCC2)Nc1ccc(Cl)cn1 | 4.6%
COc1ccc(/C=C/C(=O)NC(=S)N2CCN(C)CC2)cc1 | -10.4%
CC(=O)OCCCNc1cc(SCc2ccco2)c2nonc2c1[N+](=O)[O-] | 40.1%
CN=C1SC(CC(=O)Nc2cc(Cl)ccc2Cl)C(=O)N1C (stereo not given) | -9.7%
Cc1ccccc1-n1c(-c2ccncc2)n[nH]c1=S | -11.7%
O=C(NC1=NCCS1)c1cccc(S(=O)(=O)N2CCCCC2)c1 | 7.1%
CCCCN(C(=O)NC(=O)Nc1cccc(C)c1C)S(C)(=O)=O | -3.7%
CCOc1ccc2nc(NC3=NCN(Cc4ccco4)CN3)nc(C)c2c1 | -0.5%
C/C(=C\C(=S)Nc1ccccc1)Nc1ccccc1 | -1.1%
Cc1cc(C)cc(NC(=S)/C(=C(\[O-])c2ccc(Cl)s2)[n+]2cccc(C)c2)c1 | 51.9% (active)
O=C(Nc1ccccc1N1CCOCC1)C1Cc2ccccc2CN1C(=O)c1ccco1 (stereo not given) | -3.5%
